According to paper PMC7862700, “An all-to-all approach to the identification of sequence-specific readers for epigenetic DNA modifications on cytosine”:

Tests used:
Assay in all cases: DAPPL (digital affinity profiling via proximity ligation, sequencing); 10 mM Tris-HCl pH 7.5, 50 mM NaCl, 1 mM DTT, 4% glycerol, room temperature, 30 min; GST-TFs on glutathione beads, 16-mer random dsDNA library, 0.1% formaldehyde crosslink after washing; high values mean tight binding
FLI1 = molecular target: T1, FLI1 (Homo sapiens, UniProt Q01543 1-452); conditions: protein: recombinant; tags: N-terminal GST; dsDNA, one strand shown
T1 sequence: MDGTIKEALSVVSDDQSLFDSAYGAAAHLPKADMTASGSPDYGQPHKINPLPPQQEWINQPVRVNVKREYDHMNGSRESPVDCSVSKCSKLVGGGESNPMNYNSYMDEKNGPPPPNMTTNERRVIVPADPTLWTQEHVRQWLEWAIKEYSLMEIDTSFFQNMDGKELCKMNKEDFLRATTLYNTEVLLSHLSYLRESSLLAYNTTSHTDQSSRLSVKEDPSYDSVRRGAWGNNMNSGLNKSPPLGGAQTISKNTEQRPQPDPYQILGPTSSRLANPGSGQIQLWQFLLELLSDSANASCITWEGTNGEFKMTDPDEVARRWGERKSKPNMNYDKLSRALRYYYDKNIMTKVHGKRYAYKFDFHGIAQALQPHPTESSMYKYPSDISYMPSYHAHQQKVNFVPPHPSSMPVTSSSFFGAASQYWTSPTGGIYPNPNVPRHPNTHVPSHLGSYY
How it was run: (§1)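 A tag-only sample was pooled with DNA-barcoded human transcription factors that had been expressed in yeast as GST fusions and captured on glutathione beads. The pools were incubated for 30 min at room temperature with 200 nmole of a random double-stranded 16-mer DNA library in Tris/NaCl/DTT/glycerol buffer, then washed, crosslinked with 0.1% formaldehyde, proximity-ligated (BsaI/T4 ligase, 1 h, 37 °C), PCR-amplified and sequenced on an Illumina NextSeq500. Binding signal is each hexamer's read frequency for a factor divided by its frequency for the tag-only sample.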

ELK1 = molecular target: T2, ELK1 (Homo sapiens, UniProt P19419 1-428); conditions: protein: recombinant; tags: N-terminal GST; dsDNA, one strand shown
T2 sequence: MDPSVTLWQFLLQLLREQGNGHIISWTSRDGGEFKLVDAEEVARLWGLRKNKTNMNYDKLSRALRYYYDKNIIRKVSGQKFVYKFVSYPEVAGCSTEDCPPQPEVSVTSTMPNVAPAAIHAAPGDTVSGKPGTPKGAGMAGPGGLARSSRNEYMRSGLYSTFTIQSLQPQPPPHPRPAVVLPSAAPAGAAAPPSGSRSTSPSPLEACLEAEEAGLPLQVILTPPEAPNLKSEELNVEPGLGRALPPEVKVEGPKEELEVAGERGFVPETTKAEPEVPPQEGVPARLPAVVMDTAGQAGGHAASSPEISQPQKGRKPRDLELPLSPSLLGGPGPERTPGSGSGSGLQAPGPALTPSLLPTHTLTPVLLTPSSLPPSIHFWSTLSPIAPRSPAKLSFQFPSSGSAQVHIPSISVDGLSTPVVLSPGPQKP
How it was run: as §1

GABPA = molecular target: T3, GABPA (Homo sapiens, UniProt Q06546 1-454); conditions: protein: recombinant; tags: N-terminal GST; dsDNA, one strand shown
T3 sequence: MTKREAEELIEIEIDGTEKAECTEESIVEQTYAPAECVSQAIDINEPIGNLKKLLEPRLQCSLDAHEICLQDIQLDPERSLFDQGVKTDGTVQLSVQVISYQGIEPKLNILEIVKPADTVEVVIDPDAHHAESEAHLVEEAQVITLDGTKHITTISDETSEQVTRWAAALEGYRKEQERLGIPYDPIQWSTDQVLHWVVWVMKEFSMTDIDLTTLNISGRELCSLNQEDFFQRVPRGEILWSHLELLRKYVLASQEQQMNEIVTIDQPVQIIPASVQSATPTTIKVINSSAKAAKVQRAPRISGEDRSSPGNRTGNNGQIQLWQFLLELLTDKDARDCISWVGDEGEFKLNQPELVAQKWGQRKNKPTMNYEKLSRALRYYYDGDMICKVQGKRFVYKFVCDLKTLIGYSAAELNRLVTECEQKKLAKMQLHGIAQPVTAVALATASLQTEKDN
How it was run: as §1

ERG = molecular target: T4, ERG (Homo sapiens, UniProt P11308 1-479); conditions: protein: recombinant; tags: N-terminal GST; dsDNA, one strand shown
T4 sequence: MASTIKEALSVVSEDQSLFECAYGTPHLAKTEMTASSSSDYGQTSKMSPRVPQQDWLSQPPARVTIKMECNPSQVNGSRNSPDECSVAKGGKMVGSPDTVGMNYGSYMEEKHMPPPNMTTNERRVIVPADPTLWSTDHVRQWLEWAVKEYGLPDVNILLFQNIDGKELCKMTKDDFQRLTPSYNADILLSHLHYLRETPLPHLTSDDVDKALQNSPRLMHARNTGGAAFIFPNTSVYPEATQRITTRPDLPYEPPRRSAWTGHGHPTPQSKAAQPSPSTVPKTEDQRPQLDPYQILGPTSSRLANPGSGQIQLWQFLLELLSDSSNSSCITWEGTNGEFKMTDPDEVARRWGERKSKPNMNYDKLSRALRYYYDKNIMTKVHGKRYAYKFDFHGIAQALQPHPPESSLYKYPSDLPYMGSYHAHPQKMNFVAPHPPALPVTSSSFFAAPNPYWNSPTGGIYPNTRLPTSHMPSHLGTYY
How it was run: as §1

ELF1 = ELF1 (Homo sapiens, UniProt P32519 1-619); conditions: protein: recombinant; tags: N-terminal GST; dsDNA, one strand shown
How it was run: as §1

EHF = molecular target: T5, EHF (Homo sapiens, UniProt Q9NZC4 1-300); conditions: protein: recombinant; tags: N-terminal GST; dsDNA, one strand shown
T5 sequence: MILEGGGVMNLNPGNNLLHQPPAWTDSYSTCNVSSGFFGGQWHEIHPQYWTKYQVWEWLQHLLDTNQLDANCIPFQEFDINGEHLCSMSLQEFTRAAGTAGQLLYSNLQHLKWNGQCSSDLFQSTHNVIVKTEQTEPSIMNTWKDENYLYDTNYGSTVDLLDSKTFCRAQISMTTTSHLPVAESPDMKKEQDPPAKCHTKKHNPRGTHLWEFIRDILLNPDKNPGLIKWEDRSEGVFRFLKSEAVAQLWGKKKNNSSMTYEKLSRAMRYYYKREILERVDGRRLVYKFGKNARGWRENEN
How it was run: as §1

SPI1 = SPI1 (Homo sapiens, UniProt P17947 1-270); conditions: protein: recombinant; tags: N-terminal GST; dsDNA, one strand shown
How it was run: as §1

SPIB = SPIB (Homo sapiens, UniProt Q01892 1-262); conditions: protein: recombinant; tags: N-terminal GST; dsDNA, one strand shown
How it was run: as §1

ELK3 = molecular target: T6, ELK3 (Homo sapiens, UniProt P41970 1-407); conditions: protein: recombinant; tags: N-terminal GST; dsDNA, one strand shown
T6 sequence: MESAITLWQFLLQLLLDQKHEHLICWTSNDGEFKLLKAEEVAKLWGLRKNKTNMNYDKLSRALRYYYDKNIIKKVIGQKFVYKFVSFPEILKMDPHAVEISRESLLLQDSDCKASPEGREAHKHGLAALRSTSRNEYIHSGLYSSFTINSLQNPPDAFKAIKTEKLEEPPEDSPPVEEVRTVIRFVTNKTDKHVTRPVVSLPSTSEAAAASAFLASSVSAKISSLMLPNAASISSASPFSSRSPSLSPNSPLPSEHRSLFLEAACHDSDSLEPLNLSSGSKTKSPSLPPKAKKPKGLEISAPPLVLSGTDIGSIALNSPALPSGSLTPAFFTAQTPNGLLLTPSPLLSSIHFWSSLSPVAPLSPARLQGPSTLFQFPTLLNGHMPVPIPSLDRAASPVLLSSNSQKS
How it was run: as §1

FEV = molecular target: T7, FEV (Homo sapiens, UniProt Q99581 1-238); conditions: protein: recombinant; tags: N-terminal GST; dsDNA, one strand shown
T7 sequence: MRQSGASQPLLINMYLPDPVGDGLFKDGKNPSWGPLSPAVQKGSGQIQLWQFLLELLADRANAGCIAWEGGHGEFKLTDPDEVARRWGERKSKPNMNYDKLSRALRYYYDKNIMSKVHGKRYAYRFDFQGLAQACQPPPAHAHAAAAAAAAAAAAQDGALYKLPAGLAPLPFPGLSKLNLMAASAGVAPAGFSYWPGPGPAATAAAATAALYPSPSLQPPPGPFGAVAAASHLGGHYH
How it was run: as §1

ETV5 = ETV5 (Homo sapiens, UniProt P41161 1-510); conditions: protein: recombinant; tags: N-terminal GST; dsDNA, one strand shown
How it was run: as §1

HSF1 = HSF1 (Homo sapiens, UniProt Q00613 1-529); conditions: protein: recombinant; tags: N-terminal GST; chain copies: 3; dsDNA, one strand shown
How it was run: as §1

SPIC = molecular target: T8, SPIC (Homo sapiens, UniProt Q8N5J4 1-248); conditions: protein: recombinant; tags: N-terminal GST; dsDNA, one strand shown
T8 sequence: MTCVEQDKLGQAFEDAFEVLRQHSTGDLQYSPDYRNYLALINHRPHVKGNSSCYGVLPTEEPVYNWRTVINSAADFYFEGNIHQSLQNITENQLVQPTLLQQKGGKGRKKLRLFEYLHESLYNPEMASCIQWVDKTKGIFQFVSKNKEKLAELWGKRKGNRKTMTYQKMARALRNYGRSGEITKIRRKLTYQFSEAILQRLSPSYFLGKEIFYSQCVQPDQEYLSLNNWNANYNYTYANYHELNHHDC
How it was run: as §1

ELF4 = ELF4 (Homo sapiens, UniProt Q99607 1-663); conditions: protein: recombinant; tags: N-terminal GST; dsDNA, one strand shown
How it was run: as §1

ELK4 = molecular target: T9, ELK4 (Homo sapiens, UniProt P28324-2 1-405); conditions: protein: recombinant; tags: N-terminal GST; dsDNA, one strand shown
T9 sequence: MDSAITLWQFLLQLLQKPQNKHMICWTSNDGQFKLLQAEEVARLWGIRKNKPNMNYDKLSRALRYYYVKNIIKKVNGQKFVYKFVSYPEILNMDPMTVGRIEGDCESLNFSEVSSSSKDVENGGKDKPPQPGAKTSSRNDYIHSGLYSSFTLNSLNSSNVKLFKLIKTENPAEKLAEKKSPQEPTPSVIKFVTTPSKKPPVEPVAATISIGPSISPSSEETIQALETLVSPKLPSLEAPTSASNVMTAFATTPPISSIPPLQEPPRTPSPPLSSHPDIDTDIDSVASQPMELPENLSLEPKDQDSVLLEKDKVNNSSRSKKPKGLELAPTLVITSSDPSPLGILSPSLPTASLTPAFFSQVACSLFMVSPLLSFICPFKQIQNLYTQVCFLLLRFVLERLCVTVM
How it was run: as §1

ETV2 = molecular target: T10, ETV2 (Homo sapiens, UniProt O00321 1-342); conditions: protein: recombinant; tags: N-terminal GST; dsDNA, one strand shown
T10 sequence: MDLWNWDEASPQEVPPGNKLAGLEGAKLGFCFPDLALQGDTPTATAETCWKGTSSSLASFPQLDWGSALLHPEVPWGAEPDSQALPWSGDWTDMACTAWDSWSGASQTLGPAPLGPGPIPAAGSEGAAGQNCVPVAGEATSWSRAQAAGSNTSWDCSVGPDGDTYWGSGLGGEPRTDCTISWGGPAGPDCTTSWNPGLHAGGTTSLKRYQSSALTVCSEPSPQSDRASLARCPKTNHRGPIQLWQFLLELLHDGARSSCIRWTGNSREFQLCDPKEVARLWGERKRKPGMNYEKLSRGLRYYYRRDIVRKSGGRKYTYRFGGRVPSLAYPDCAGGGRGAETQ
How it was run: as §1

ELF3 = molecular target: T11, ELF3 (Homo sapiens, UniProt P78545 1-371); conditions: protein: recombinant; tags: N-terminal GST; dsDNA, one strand shown
T11 sequence: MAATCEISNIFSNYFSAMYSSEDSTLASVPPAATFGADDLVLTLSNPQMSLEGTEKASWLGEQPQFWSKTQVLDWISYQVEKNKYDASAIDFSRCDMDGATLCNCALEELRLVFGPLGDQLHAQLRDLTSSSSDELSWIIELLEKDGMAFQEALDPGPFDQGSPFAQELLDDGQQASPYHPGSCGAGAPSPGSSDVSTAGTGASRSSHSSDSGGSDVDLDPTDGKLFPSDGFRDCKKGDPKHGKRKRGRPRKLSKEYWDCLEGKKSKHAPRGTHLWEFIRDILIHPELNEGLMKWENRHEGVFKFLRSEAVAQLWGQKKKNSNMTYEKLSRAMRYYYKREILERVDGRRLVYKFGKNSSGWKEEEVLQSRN
How it was run: as §1

ETV1 = ETV1 (Homo sapiens, UniProt P50549 1-477); conditions: protein: recombinant; tags: N-terminal GST; dsDNA, one strand shown
How it was run: as §1

ELF4, sequence (Q99607 whole entry): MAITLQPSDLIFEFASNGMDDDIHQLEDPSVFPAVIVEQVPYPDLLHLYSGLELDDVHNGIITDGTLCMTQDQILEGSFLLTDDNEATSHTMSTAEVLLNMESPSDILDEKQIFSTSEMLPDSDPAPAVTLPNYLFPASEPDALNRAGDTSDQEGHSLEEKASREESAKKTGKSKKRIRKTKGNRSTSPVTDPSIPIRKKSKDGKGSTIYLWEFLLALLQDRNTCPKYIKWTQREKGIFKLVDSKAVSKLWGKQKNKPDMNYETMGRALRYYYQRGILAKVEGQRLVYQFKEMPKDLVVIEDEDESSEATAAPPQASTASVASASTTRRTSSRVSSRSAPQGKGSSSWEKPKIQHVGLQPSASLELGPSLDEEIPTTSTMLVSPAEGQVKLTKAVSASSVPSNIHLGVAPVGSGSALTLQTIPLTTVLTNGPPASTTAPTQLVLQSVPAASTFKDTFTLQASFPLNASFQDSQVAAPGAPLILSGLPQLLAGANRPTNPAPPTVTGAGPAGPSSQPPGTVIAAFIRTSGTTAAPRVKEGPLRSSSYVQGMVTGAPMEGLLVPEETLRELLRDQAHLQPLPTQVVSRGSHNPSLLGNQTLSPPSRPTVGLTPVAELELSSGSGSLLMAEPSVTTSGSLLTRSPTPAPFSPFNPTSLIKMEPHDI
HSF1, sequence (Q00613 whole entry): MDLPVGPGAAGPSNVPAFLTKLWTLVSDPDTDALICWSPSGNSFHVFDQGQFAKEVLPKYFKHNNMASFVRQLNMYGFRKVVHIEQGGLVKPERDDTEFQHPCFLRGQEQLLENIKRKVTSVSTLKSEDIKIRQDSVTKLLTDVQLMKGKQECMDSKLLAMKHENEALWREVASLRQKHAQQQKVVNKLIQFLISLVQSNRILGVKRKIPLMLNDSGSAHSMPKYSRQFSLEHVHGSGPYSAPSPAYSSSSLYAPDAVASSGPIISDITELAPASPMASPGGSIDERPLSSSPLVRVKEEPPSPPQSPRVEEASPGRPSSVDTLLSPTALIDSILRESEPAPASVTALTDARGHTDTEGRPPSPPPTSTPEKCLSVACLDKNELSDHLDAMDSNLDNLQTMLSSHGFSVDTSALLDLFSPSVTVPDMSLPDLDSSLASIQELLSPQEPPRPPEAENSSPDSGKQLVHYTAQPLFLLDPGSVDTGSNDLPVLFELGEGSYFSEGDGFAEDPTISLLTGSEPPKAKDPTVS
ETV5, sequence (P41161 whole entry): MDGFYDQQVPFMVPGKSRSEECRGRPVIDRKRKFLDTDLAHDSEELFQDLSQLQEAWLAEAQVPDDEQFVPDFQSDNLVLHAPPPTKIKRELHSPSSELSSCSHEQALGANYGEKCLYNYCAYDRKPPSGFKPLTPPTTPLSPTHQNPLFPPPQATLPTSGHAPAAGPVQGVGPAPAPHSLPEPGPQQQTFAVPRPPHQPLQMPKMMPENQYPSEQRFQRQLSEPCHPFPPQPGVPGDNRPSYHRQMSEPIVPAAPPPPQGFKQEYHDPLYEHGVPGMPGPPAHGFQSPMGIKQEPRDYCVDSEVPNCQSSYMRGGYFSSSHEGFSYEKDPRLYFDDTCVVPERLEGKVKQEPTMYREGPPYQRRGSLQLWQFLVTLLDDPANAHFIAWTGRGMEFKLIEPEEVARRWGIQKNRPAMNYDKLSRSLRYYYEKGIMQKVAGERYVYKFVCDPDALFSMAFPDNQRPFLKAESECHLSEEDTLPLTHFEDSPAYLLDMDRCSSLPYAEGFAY
ELF1, sequence (P32519 whole entry): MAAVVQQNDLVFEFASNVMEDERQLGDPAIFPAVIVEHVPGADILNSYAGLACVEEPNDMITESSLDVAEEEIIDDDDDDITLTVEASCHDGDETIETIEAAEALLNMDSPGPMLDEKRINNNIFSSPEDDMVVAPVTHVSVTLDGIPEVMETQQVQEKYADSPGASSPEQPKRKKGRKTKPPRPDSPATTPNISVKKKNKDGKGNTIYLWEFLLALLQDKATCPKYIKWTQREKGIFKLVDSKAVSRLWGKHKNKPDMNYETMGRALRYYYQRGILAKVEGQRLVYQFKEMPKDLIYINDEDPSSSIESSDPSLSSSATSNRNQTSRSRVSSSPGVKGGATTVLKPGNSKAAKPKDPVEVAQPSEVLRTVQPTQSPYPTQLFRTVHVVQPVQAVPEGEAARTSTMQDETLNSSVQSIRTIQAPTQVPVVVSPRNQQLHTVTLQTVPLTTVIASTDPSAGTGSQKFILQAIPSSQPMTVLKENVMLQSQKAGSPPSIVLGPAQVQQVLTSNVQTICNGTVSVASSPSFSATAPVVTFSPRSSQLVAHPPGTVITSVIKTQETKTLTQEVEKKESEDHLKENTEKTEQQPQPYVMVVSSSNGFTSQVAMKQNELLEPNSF
ETV1, sequence (P50549 whole entry): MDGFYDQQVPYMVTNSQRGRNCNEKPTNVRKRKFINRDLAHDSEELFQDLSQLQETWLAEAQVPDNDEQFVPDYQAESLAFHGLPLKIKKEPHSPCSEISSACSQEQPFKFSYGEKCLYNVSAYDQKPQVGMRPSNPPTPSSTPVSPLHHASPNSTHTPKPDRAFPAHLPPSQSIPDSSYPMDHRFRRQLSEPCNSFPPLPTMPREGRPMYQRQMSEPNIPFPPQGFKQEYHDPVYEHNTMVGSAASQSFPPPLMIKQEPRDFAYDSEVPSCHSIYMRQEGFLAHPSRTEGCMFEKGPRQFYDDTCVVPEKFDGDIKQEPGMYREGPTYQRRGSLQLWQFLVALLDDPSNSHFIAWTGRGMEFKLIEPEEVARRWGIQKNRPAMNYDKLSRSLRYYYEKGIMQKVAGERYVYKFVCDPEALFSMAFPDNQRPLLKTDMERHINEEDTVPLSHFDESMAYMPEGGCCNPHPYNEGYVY
SPIB, sequence (Q01892 whole entry): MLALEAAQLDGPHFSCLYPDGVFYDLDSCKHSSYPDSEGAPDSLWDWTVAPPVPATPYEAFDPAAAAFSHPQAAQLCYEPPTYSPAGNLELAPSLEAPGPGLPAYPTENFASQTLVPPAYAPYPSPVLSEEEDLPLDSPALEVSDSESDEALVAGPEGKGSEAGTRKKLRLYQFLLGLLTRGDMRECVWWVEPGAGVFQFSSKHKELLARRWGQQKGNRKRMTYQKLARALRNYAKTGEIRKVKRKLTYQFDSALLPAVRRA

CACTCC
binding signal (FLI1): 1.27 fold enrichment (6-mer frequency, TF over GST control)
binding signal (ELK1): 1.41 fold enrichment (6-mer frequency, TF over GST control)
binding signal (GABPA): 1.32 fold enrichment (6-mer frequency, TF over GST control)
binding signal (ERG): 1.29 fold enrichment (6-mer frequency, TF over GST control)
binding signal (ELF1): 1.34 fold enrichment (6-mer frequency, TF over GST control)
binding signal (EHF): 1.17 fold enrichment (6-mer frequency, TF over GST control)
binding signal (SPI1): 1.23 fold enrichment (6-mer frequency, TF over GST control)
binding signal (SPIB): 1.33 fold enrichment (6-mer frequency, TF over GST control)
binding signal (ELK3): 1.27 fold enrichment (6-mer frequency, TF over GST control)
binding signal (FEV): 1.28 fold enrichment (6-mer frequency, TF over GST control)
binding signal (ETV5): 1.27 fold enrichment (6-mer frequency, TF over GST control)
binding signal (HSF1): 1.05 fold enrichment (6-mer frequency, TF over GST control)
binding signal (SPIC): 1.28 fold enrichment (6-mer frequency, TF over GST control)
binding signal (ELF4): 1.34 fold enrichment (6-mer frequency, TF over GST control)
binding signal (ELK4): 1.35 fold enrichment (6-mer frequency, TF over GST control)
binding signal (ETV2): 1.17 fold enrichment (6-mer frequency, TF over GST control)
binding signal (ELF3): 1.23 fold enrichment (6-mer frequency, TF over GST control)
binding signal (ETV1): 1.27 fold enrichment (6-mer frequency, TF over GST control)
